Source: PubChem BioAssay (EPA / NIEHS)
Inconclusive results are not listed. Active and inactive are the calls of the source. How the source made its calls, unless noted: active means hit-call score of the fitted dose curve at least 0.9, where 1 is the maximum; inactive means score below 0.9.

Tests used:
TTR (gene 7276) = test: CCTE_GLTED_hTTR_0.125uM: CCTE's human Transthyretin (hTTR) Inhibition Assay, with 0.125uM TTR, Great Lakes Toxicology and Ecology Division (GLTED) Lab (AID 2284431);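 further: hits lower the fluorescence signal relative to DMSO baseline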
Method in brief: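 Cell-free displacement of the fluorescent probe ANSA from human TTR (0.125uM) after 2 h incubation with test chemical. Fluorescence read at 380 nm excitation/475 nm emission; loss of signal fitted relative to DMSO baseline.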

[1] = CCTE_Padilla_ZF_Score.Any: CCTE's 144 Hour Post-fertilization zebrafish Assay Score for Any Mortality or Malformation, Padilla Lab (AID 2284416)
Method in brief: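 Wild-type zebrafish embryos with chorions, one per well in 10% Hanks' from 6–8 hpf, dosed in sealed plates at 26 C, 14:10 h light:dark; rinsed at 5 dpf; blinded scoring at 6 dpf for death or malformation, versus DMSO.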

[2] = system: Brachyury (BRA) Protein Expression, TBXT (gene 6862); test: CCTE_Deisenroth_DEVTOX-GLR_Endo_BRA: CCTE's DevTox GLR-Endo Assay Evaluation of Brachyury (BRA) Protein Expression, Deisenroth Lab (AID 2284417)
Method in brief: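 RUES2-GLR human pluripotent cells, seeded 24 h, then differentiated 48 h in defined media with two chemical exposures 24 h apart (10-point series, 1 nM - 200 uM). Fixed, nuclear-stained, imaged; endpoint is percent BRA+ cells minus 0.2% DMSO control.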

[3] = CCTE_Deisenroth_DEVTOX-GLR_Endo_CellCount: Viability Assessment in CCTE's DevTox GLR-Endo Assay, Deisenroth Lab (AID 2284420)
Method in brief: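 RUES2-GLR human pluripotent cells seeded 24 h, then differentiated 48 h with two chemical exposures at 24 h intervals (10-point, 1 nM - 200 uM). Fixed, nuclear-stained, imaged; nuclei counts give % change in cell count versus 0.2% DMSO.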

[4] = system: SRY-box transcription factor 17 (SOX17) Protein Expression, Deisenroth Lab, SOX17 (gene 64321); test: CCTE_Deisenroth_DEVTOX-GLR_Pluri_SOX17: CCTE's DevTox GLR-Pluri Assay Evaluation of SRY-box transcription factor 17 (SOX17) Protein Expression, Deisenroth Lab (AID 2284427; active means hit-call score of the fitted dose curve at least 0.9, where 1 is the maximum)
Method in brief: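 RUES2-GLR human pluripotent cells were seeded 24 h, then differentiated 48 h in defined media with two chemical exposures 24 h apart (10-point series, 1 nM - 200 uM). Fixed, nuclear-stained cells were imaged; %SOX17+ cells minus 0.2% DMSO control reported.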

[5] = system: SRY-box transcription factor 2 (SOX2) Protein Expression, Deisenroth Lab, SOX2 (gene 6657); test: CCTE_Deisenroth_DEVTOX-GLR_Pluri_SOX2: CCTE's DevTox GLR-Pluri Assay Evaluation of SRY-box transcription factor 2 (SOX2) Protein Expression, Deisenroth Lab (AID 2284428)
Method in brief: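 Human pluripotent RUES2-GLR cells were seeded 24 h, then differentiated 48 h in defined media with two chemical doses at 24-h intervals (10-point, 1 nM–200 uM). Nuclear-stained cells were imaged; SOX2+ cells/cell count gave percent change versus 0.2% DMSO control.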

[6] = system: Brachyury (BRA) Protein Expression, Deisenroth Lab, TBXT (gene 6862); test: CCTE_Deisenroth_DEVTOX-GLR_Pluri_BRA: CCTE's DevTox GLR-Pluri Assay Evaluation of Brachyury (BRA) Protein Expression, Deisenroth Lab (AID 2284429; active means hit-call score of the fitted dose curve at least 0.9, where 1 is the maximum)
Method in brief: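 Mesoderm readout after 48 h differentiation of human RUES2-GLR cells, dosed twice (24-h intervals) at 1 nM - 200 uM. BRA+ frequency from fluorescence imaging of fixed, nuclear-stained cells, DMSO-corrected.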

[7] = CCTE_Deisenroth_DEVTOX-GLR_Pluri_CellCount: Viability Assessment in CCTE's DevTox GLR-Pluri Assay Evaluation of Total Cell Counts, Deisenroth Lab (AID 2284430)
Method in brief: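 Cytotoxicity readout: fluorescent nuclei counts by high-content imaging, expressed as percent change relative to 0.2% DMSO. Human RUES2-GLR pluripotent line differentiated 48 h, dosed twice at 24-h intervals across 1 nM - 200 uM (10 points).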

O=C(c1ccccc1)c1ccccc1
AC50 (TTR (gene 7276)): 21.3 µM (active)

OCC(F)(F)C(F)(F)C(F)(F)C(F)(F)C(F)(F)C(F)(F)C(F)(F)C(F)(F)C(F)(F)C(F)(F)C(F)(F)F
outcome [1]: inactive

CCCCc1oc2ccccc2c1C(=O)c1cc(I)c(OCCN(CC)CC)c(I)c1
AC50 [2]: 14.2 µM (active)
AC50 [3]: 18.2 µM (active)
AC50 [4]: 21.4 µM (active)
AC50 [5]: 10.4 µM (active)
AC50 [6]: 6.42 µM (active)
AC50 [7]: 10.6 µM (active)

O=CC(F)(F)C(F)(F)C(F)(F)C(F)F
outcome [1]: inactive

CCCCCCc1ccc(N)cc1
AC50 (TTR (gene 7276)): 9.58 µM (active)

FC(F)(F)C1(F)C(F)(F)C(F)(F)C(F)(F)C1(F)F
outcome [1]: inactive

O=P(O)(O)CCC(F)(F)C(F)(F)C(F)(F)C(F)(F)C(F)(F)C(F)(F)C(F)(F)C(F)(F)F
AC50 [1]: 2.32 µM (active)

FC(F)(F)N1C(F)(F)C(F)(F)OC(F)(F)C1(F)F
outcome [1]: inactive

O=C(O)CCC(F)(F)C(F)(F)C(F)(F)C(F)(F)C(F)(F)C(F)(F)F
AC50 [1]: 13.8 µM (active)

CCC(C)c1ccccc1O (centres undefined)
AC50 (TTR (gene 7276)): 22.4 µM (active)

C=CC(=O)OCCC(F)(F)C(F)(F)C(F)(F)C(F)(F)C(F)(F)C(F)(F)C(F)(F)C(F)(F)F
outcome [1]: inactive

O=C(O)C(F)(F)OC(F)(F)C(F)(F)OC(F)(F)C(F)(F)OC(F)(F)C(F)(F)C(F)(F)C(F)(F)F
AC50 [1]: 2.9 µM (active)

COC(=O)C(F)(F)C(F)(F)C(F)(F)C(F)(F)C(F)(F)F
outcome [1]: inactive

CN(Cc1cnc2nc(N)nc(N)c2n1)c1ccc(C(=O)N[C@@H](CCC(=O)O)C(=O)O)cc1
AC50 [2]: 0.329 µM (active)
AC50 [3]: 0.361 µM (active)
outcome [4]: inactive
AC50 [5]: 0.0314 µM (active)
outcome [6]: inactive
outcome [7]: inactive
